This is a sample that favours compounds with a hit; in the whole collection about 2.4% have one here.
TMEM16A inh: inhibitors of mouse TMEM16A calcium-activated chloride channel. Q8BHY3. HEK293 TMEM16A/YFP iodide influx fluorescence, ionomycin. normalized B-score (activity score, 25-100; higher = stronger inhibition) at 10 µM. 310,000 tested, 1.2% active;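 active = ratio plate-corrected score three or more library SD toward inhibition, starting fluorescence score within five deviations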;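 note: score derived from kinetic fluorescence span divided by baseline fluorescence per well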
CHT allo act: human CHT allosteric activation; Q9GZV3; CHT-expressing cells, membrane potential dye, choline EC20; hits give high values; LV-AA mutant CHT in HEK293 cells; B-score at 10 µM; 310,000 tested, 0.49% active; AID 488977;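 active = initial fluorescence not abnormally high and integrated response B-score, plate-corrected, over 3 SD above library mean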
Target sequence (Q9GZV3 whole entry, looked up): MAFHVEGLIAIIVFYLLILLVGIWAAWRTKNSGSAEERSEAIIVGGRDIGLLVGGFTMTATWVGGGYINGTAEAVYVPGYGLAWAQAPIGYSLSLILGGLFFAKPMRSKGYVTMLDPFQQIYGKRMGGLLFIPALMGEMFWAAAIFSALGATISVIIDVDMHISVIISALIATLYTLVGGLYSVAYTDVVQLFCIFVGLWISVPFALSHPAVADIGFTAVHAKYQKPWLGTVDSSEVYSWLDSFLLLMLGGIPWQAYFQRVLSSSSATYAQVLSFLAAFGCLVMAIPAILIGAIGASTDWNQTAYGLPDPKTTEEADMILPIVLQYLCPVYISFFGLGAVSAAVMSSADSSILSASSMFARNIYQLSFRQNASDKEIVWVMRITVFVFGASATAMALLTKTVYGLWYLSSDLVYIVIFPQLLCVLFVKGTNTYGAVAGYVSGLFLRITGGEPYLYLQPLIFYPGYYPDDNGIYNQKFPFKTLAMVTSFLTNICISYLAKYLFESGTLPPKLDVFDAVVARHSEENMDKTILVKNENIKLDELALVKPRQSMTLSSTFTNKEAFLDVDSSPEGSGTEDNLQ
TMEM16A act: activates or potentiates the mouse TMEM16A chloride channel. AID 623877. 340,000 tested, 0.3% active. HEK293 TMEM16A/YFP-H148Q/I152L, iodide quench fluorescence; hits give low values. B-score at 10 µM;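 active = fluorescence-ratio B-score plate-corrected deviation score at least 3 library SD below zero, with starting fluorescence score within 5 deviations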;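 note: channel opened by trigger with iodide after compound preincubation; score built on the fluorescence ratio of max minus min over baseline; more negative score means more quench and so TMEM16A activation or potentiation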
CHT block: inhibits the human high affinity choline transporter; Q9GZV3; CHT-expressing cells, membrane potential dye, choline response; hits give low values; B-score at 10 µM; 310,000 tested, 0.86% active; AID 488975;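 active = B-score over 3 SD under the library average, and starting fluorescence ratio not unusually high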;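 note: choline stimulus applied at its EC90 after an EC20 pre-addition; B-score computed on integrated fluorescence ratio after choline addition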
* hit, by the source's call; i = inactive; . = no result shown.

SMILES | TMEM16A inh | CHT allo act | TMEM16A act | CHT block
COC(=O)c1oc2ccccc2c1NC(=O)/C=C/C(=O)O | i | i | i | i
Clc1ccc(CNc2nc(N3CCOCC3)nc(N3CCOCC3)n2)cc1 | i | i | -7.64* | i
CCOC(=O)c1cc2cc(F)ccc2nc1C | i | i | i | i
CCc1ccc(/C=C2/SC(=S)N(CCC(=O)Nc3cccc(C(=O)O)c3)C2=O)cc1 | i | i | i | -5.93*
COc1ccc(CC(=O)Nc2cccc(-c3nnc(-c4ccc(C)cc4)o3)c2)cc1OC | 25* | i | i | i
C/C(=N\NC(=S)Nc1ccc(C(C)C)cc1)c1ccc2c(c1)OCO2 | i | i | i | i
CC(C)=CC1C(C(=O)Nc2ccc(S(=O)(=O)N3CCOCC3)cc2)C1(C)C (stereo not given) | i | i | -4.88* | i
Cc1ccc(C2C(C(=O)c3sc(-c4ccccc4)nc3C)=C(O)C(=O)N2CCN(C)C)o1 (stereo not given) | . | . | i | .
N/C(=N\OC(=O)c1cc(Cl)ccc1Cl)c1ccncc1 | i | i | -10.4* | i
CCCCn1nc(C(=O)N(C)C2CCCCC2)c2ccccc2c1=O | . | . | -30.3* | .
Cc1ccc(/C=C2/Sc3ccc(C(=O)N4CCN(c5ccccn5)CC4)cc3NC2=O)cc1 | i | i | i | i
CCOC(=O)C(CCCCCOc1ccc([N+](=O)[O-])cc1)C(=O)OCC | 100* | i | i | i
CCCCNC(=O)CCC(=O)Nc1ccc2nc(N3CCOCC3)cc(C)c2c1 | i | i | i | i
Cn1cccc1/C=C1\SC(=S)N(CC(=O)O)C1=O | i | i | i | i
COc1ccc(/C=N/N(C(C)=O)c2nc(-c3ccc(C)cc3)cs2)cc1 | i | i | -7.17* | i
CCOC(=O)Cc1csc(NC(=O)COc2ccc(N(C)S(=O)(=O)c3cccs3)cc2)n1 | 100* | i | i | i
c1cc(N2CCCCC2)nc(N2CCCCC2)n1 | . | . | i | .
O=C(NCCCn1ccnc1)/C(=C/c1ccccc1)NC(=O)c1ccccc1 | i | i | i | i
Nc1ncnc(Nc2ccccc2)n1 | i | i | i | i
COc1ccc(Cl)cc1C(=O)NNC(=S)NC(=O)c1cc(-c2ccc(Cl)cc2)nc2ccccc12 | 100* | i | i | i
Cc1ccc(C)c(Cn2c3ccccc3c3cnn(CC(=O)NCc4ccccn4)c(=O)c32)c1 | i | i | -7.23* | i
Cc1ccc2cccc(OCc3ccc(Br)cc3)c2n1 | i | i | i | i
CCc1nnc(NC(=O)c2ccc(Cl)c(S(=O)(=O)N3CCc4ccccc43)c2)s1 | 100* | i | i | i
O=C(O)c1ccccc1/C=N/NC(=S)NCc1ccccc1 | i | i | -12.1* | i
CCCCCCCCn1c(=O)c(C(=O)OC)c(N)c2ccccc21 | 100* | i | i | i
SMILES | TMEM16A inh | CHT allo act | TMEM16A act | CHT block
O=C(NCc1ccccc1)[C@@H]1C[C@H]1[C@@H](NP(=O)(c1ccccc1)c1ccccc1)c1ccccc1 | i | i | i | i
CCOC(=O)C1CCN(C(=O)c2ccc3c(c2)NC(=O)/C(=C/c2ccccc2)S3)CC1 | i | i | -50.5* | i
Cc1ccc(S(=O)(=O)C2(C(=O)N3CCCC(C)C3)CC2)cc1 (stereo not given) | 25* | i | i | i
CC(C)(C)OC(=O)CNC(=O)c1[nH]cnc1C(=O)NC(c1ccccc1)c1ccccc1 | i | i | i | i
N#CCCn1nc(-c2ccc(Br)cc2)cc1Nc1ccccc1NC(=O)C(F)(F)F | 100* | i | i | i
O=C(CSc1ccc(-c2nc3ccccc3[nH]2)cn1)Nc1ccc2c(c1)OCCO2 | i | i | i | i
O=C(CNC(=O)c1ccc(Br)o1)NNC(=O)c1ccc(Cl)cc1 | . | . | i | .
CCN(CC)S(=O)(=O)c1ccc(NC(=O)c2cc(C(=O)OC)cc([N+](=O)[O-])c2)cc1 | i | i | i | i
CCn1c(N)c(C(=O)NC)sc1=S | 100* | i | i | i
COc1cc(/C=C/c2noc(-c3ccccc3O)n2)ccc1OC(C)=O | i | i | i | i

Screens deposited in PubChem BioAssay by Johns Hopkins Ion Channel Center.
